Compounds without any hit were thinned out: in the full panel of roughly 79,000, 15% have a hit. Activity calls are given as the source filed them. No stated cut-off is given here; in the data, active means growth inhibition above about 70%; inactive means the rest.
Test: NCI Yeast Anticancer Drug Screen. Data for the bub3 strain (AID 167)
Settings: S. cerevisiae bub3 mutant strain, at 50.0 µM, stronger effect = higher value
In short: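 Part of a panel of yeast mutants defective in DNA damage repair or cell cycle regulation. Each strain is grown with compound, and inhibition is calculated relative to solvent-treated cultures.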

| SMILES | growth inhibition |
| --- | --- |
| Cc1ccccc1C(=O)NNC(=O)c1ccc2ccccc2c1 | -13.2% (inactive) |
| CCc1c(C)c2cc(N)ccc2[nH]c1=O | -9.9% (inactive) |
| Cc1ccccc1OCC1COCN(C(C)(C)CO)CO1 (stereo not given) | -13.9% (inactive) |
| CC(Br)C(=O)Nc1ccc(C(=O)O)c(O)c1 (stereo not given) | -7.5% (inactive) |
| c1ccc(C(Sc2c[nH]c3ccccc23)(c2ccccc2)c2ccccc2)cc1 (tested in a mixture with another compound) | -38.5% (inactive) |
| CN1CCC2(CC1)C(=O)N(Cc1ccccc1)C(=O)C2c1ccccc1 (stereo not given) | 3.4% (inactive) |
| COC(=O)CC/C=N/NC(N)=O | 2.35% (inactive) |
| NNc1ccc([N+](=O)[O-])c2[nH][nH]c(=O)c12 | 31.9% (inactive) |
| CC(=O)Oc1cc(OC(C)=O)c(OC(C)=O)c2c1CCCC2 | 16.4% (inactive) |
| CCOC(=O)C1=C(C)OC(C)(OC(C)=O)C1=O (stereo not given) | -6.9% (inactive) |
| CN(CCO)CC(O)Cn1cnc2ncnc(N)c21 (stereo not given) | 7% (inactive) |
| NC(=O)C1CC(O)CC(C(N)=O)O1 (stereo not given) | -2.35% (inactive) |
| NC1=NN(S(=O)(=O)c2ccc(Cl)cc2)CC1 | -3.3% (inactive) |
| O=C(/C=C/CBr)NC(Cc1ccccc1)C(=O)O (stereo not given) | 15.6% (inactive) |
| CC1OC2=N[C@@H]1C(=O)N[C@@H](C(C)C)C1=N[C@H](C(=O)N[C@@H](C(C)C)C3=N[C@H](C(=O)N[C@@H](C(C)C)C4=N[C@H](C(=O)N[C@H]2C(C)C)C(C)O4)C(C)O3)C(C)O1 (stereo not given in full) | 14.8% (inactive) |
| c1ccc2c(C3=NCCO3)cccc2c1 | 4% (inactive) |
| CC(C)(C)C(=O)c1ccc(-c2ccccc2)cc1 | 6.7% (inactive) |
| COC1C(C(=O)O)=CC=CC1OC(C)=O (stereo not given) | 2.8% (inactive) |
| CCCC(O)CNCC1CCC2CCc3cccc1c32 (stereo not given) | 20.4% (inactive) |
| CCCCn1cnc2c(SCc3ccc(Cl)cc3Cl)nc(N)nc21 | 15.3% (inactive) |

| SMILES | growth inhibition |
| --- | --- |
| Cc1ccc2c(c1)SCc1c-2[nH]c2ccccc12 | 91.8% (active) |
| COC(=O)c1cncn1C1CC1 | -2.95% (inactive) |
| COC(=O)C1C(=O)C2OC1C1OC(C)(C)OC21 (stereo not given) | 1.7% (inactive) |
| CC(C)(Oc1ccc(Cl)cc1)C(=O)NC1CC(C)(C)N(O)C(C)(C)C1 | -43.2% (inactive) |
| COC1C(O)CC(OC2CC(OC3CC(O[C@@H]4C(=O)c5c(cc6cc(OC7CC(OC8CC(O)C(O)C(C)O8)C(O)C(C)O7)c(C)c(O)c6c5O)C[C@H]4[C@H](OC)C(=O)[C@@H](O)[C@@H](C)O)OC(C)C3O)OC(C)C2O)OC1C (stereo not given in full) | 49.5% (inactive) |
| O=CNCC1(c2ccccc2)CCN(Cc2ccccc2)CC1 | 3.55% (inactive) |
| O=C(NCCCl)NCC1CCCO1 (stereo not given) | -4.75% (inactive) |
| O=C(O)c1ccc(F)cc1C(=O)O | 3.2% (inactive) |
| O=C1CCc2ccccc21 | 3.25% (inactive) |
| Nc1nc(N)c2nnsc2n1 | 14.4% (inactive) |
| O=C(NNC(=S)Nc1ccc(S(=O)(=O)N2CCCCC2)cc1)c1ccncc1 | 33% (inactive) |
| Cn1c(=O)oc2cc([N+](=O)[O-])c(Cl)cc21 | -6.6% (inactive) |
| CCOC(=O)c1ccc(NC(=O)CNC2CCCCC2)cc1 | 4.55% (inactive) |
| Nc1ccc(N=Nc2ccccc2)c(N)c1 | 8.55% (inactive) |
| COc1ccc(C(SCC(N)C(=O)O)(c2ccccc2)c2ccccc2)cc1 (stereo not given) | 10.8% (inactive) |
| O=C1C2C(C(=O)N1c1ccccc1)C1(Br)c3ccccc3C2(Br)C2C(=O)N(c3ccccc3)C(=O)C21 (stereo not given) | -4.55% (inactive) |
| N#Cc1cccc(N2C(=O)c3ccc(C(=O)c4ccc5c(c4)C(=O)N(c4cccc(C#N)c4)C5=O)cc3C2=O)c1 | -0.7% (inactive) |
| CCCCCCCCn1nnnc1N | 20.7% (inactive) |
| CC(C)CC(NS(=O)(=O)Cc1ccccc1)C(=O)NN (stereo not given) | 7.5% (inactive) |
| CN1CCC/C1=N\c1ncn[nH]1 | -8.5% (inactive) |

Test: NCI Yeast Anticancer Drug Screen. Data for the mlh1 rad18 strain (AID 175)
Settings: S. cerevisiae mlh1 rad18 strain growth inhibition; at 50.0 µM; stronger effect = higher value
In short: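 Yeast w/ defined DNA-repair lesions; compound exposure; growth vs vehicle controls → % inhibition.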

| SMILES | growth inhibition |
| --- | --- |
| Cc1ccccc1C(=O)NNC(=O)c1ccc2ccccc2c1 | -9.45% (inactive) |
| CCc1c(C)c2cc(N)ccc2[nH]c1=O | 6.45% (inactive) |
| Cc1ccccc1OCC1COCN(C(C)(C)CO)CO1 (stereo not given) | 16.8% (inactive) |
| CC(Br)C(=O)Nc1ccc(C(=O)O)c(O)c1 (stereo not given) | 2.95% (inactive) |
| c1ccc(C(Sc2c[nH]c3ccccc23)(c2ccccc2)c2ccccc2)cc1 (tested in a mixture with another compound) | -25.1% (inactive) |
| CN1CCC2(CC1)C(=O)N(Cc1ccccc1)C(=O)C2c1ccccc1 (stereo not given) | -13.4% (inactive) |
| COC(=O)CC/C=N/NC(N)=O | -4.05% (inactive) |
| NNc1ccc([N+](=O)[O-])c2[nH][nH]c(=O)c12 | 11.4% (inactive) |
| CC(=O)Oc1cc(OC(C)=O)c(OC(C)=O)c2c1CCCC2 | 56.7% (inactive) |
| CCOC(=O)C1=C(C)OC(C)(OC(C)=O)C1=O (stereo not given) | 13.8% (inactive) |
| CN(CCO)CC(O)Cn1cnc2ncnc(N)c21 (stereo not given) | 33.5% (inactive) |
| NC(=O)C1CC(O)CC(C(N)=O)O1 (stereo not given) | -23.9% (inactive) |
| NC1=NN(S(=O)(=O)c2ccc(Cl)cc2)CC1 | 5.95% (inactive) |
| O=C(/C=C/CBr)NC(Cc1ccccc1)C(=O)O (stereo not given) | -4.2% (inactive) |
| CC1OC2=N[C@@H]1C(=O)N[C@@H](C(C)C)C1=N[C@H](C(=O)N[C@@H](C(C)C)C3=N[C@H](C(=O)N[C@@H](C(C)C)C4=N[C@H](C(=O)N[C@H]2C(C)C)C(C)O4)C(C)O3)C(C)O1 (stereo not given in full) | 9.55% (inactive) |
| c1ccc2c(C3=NCCO3)cccc2c1 | 11.8% (inactive) |
| CC(C)(C)C(=O)c1ccc(-c2ccccc2)cc1 | -2.1% (inactive) |
| COC1C(C(=O)O)=CC=CC1OC(C)=O (stereo not given) | 13.6% (inactive) |
| CCCC(O)CNCC1CCC2CCc3cccc1c32 (stereo not given) | 18.9% (inactive) |
| CCCCn1cnc2c(SCc3ccc(Cl)cc3Cl)nc(N)nc21 | -8.2% (inactive) |

| SMILES | growth inhibition |
| --- | --- |
| Cc1ccc2c(c1)SCc1c-2[nH]c2ccccc12 | 92.8% (active) |
| COC(=O)c1cncn1C1CC1 | -8.2% (inactive) |
| COC(=O)C1C(=O)C2OC1C1OC(C)(C)OC21 (stereo not given) | -0.95% (inactive) |
| CC(C)(Oc1ccc(Cl)cc1)C(=O)NC1CC(C)(C)N(O)C(C)(C)C1 | -18.4% (inactive) |
| COC1C(O)CC(OC2CC(OC3CC(O[C@@H]4C(=O)c5c(cc6cc(OC7CC(OC8CC(O)C(O)C(C)O8)C(O)C(C)O7)c(C)c(O)c6c5O)C[C@H]4[C@H](OC)C(=O)[C@@H](O)[C@@H](C)O)OC(C)C3O)OC(C)C2O)OC1C (stereo not given in full) | 48.5% (inactive) |
| O=CNCC1(c2ccccc2)CCN(Cc2ccccc2)CC1 | 8.45% (inactive) |
| O=C(NCCCl)NCC1CCCO1 (stereo not given) | 0.15% (inactive) |
| O=C(O)c1ccc(F)cc1C(=O)O | 1.45% (inactive) |
| O=C1CCc2ccccc21 | 7.75% (inactive) |
| Nc1nc(N)c2nnsc2n1 | 2.9% (inactive) |
| O=C(NNC(=S)Nc1ccc(S(=O)(=O)N2CCCCC2)cc1)c1ccncc1 | 46% (inactive) |
| Cn1c(=O)oc2cc([N+](=O)[O-])c(Cl)cc21 | 6.75% (inactive) |
| CCOC(=O)c1ccc(NC(=O)CNC2CCCCC2)cc1 | -26.1% (inactive) |
| Nc1ccc(N=Nc2ccccc2)c(N)c1 | 28.6% (inactive) |
| COc1ccc(C(SCC(N)C(=O)O)(c2ccccc2)c2ccccc2)cc1 (stereo not given) | 54.6% (inactive) |
| O=C1C2C(C(=O)N1c1ccccc1)C1(Br)c3ccccc3C2(Br)C2C(=O)N(c3ccccc3)C(=O)C21 (stereo not given) | -2.55% (inactive) |
| N#Cc1cccc(N2C(=O)c3ccc(C(=O)c4ccc5c(c4)C(=O)N(c4cccc(C#N)c4)C5=O)cc3C2=O)c1 | -12.3% (inactive) |
| CCCCCCCCn1nnnc1N | 8.1% (inactive) |
| CC(C)CC(NS(=O)(=O)Cc1ccccc1)C(=O)NN (stereo not given) | -22.1% (inactive) |
| CN1CCC/C1=N\c1ncn[nH]1 | -2.85% (inactive) |
